Results from the supplement of paper PMC10849652.
For some assays here: Targets with a hit are over-represented here; the source holds about 7,900 in all. For some assays here: About 0.6% of all pairs of compound and target were hits. For some assays here: About 8,800 targets were measured; listed, in parts, are those with a hit and a random draw of the rest. For some assays here: About 0.5% of all pairs of compound and target were hits.

What was measured:
[1] = compound: C1=CC=C(C=C1)[C@H](COC2=CC3=C(C=C2)NC(=O)N3)NC(=O)C4=CC=CN(C4=O)CC5=CC(=C(C=C5)F)F; assay: log2 fold change, soluble protein after heating vs DMSO (PISA); higher = thermal stabilisation; K562 lysate, 10 uM; active = over 0.2 and 3.5 SD of the protein, either way, in both replicates (recomputed)
Procedure, shortened: (§1)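 The values are log-two fold changes in thermal stability compared with solvent controls and come from duplicates. They were obtained by TMTpro 16plex LC-MS/MS, with channel sums equalised, on the supernatant after 21,000xg for 90 min. That supernatant came from crude K562 extract at 1 mg/mL protein treated with 10 μM compound for 30 min, heated for 3 min across 48°C-58°C, pooled and brought to 0.5% NP-40 at 4°C.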

[2] = compound: CC1=C(SC2=C1C(=N[C@H](C3=NN=C(N32)C)CC(=O)N)C4=CC=C(C=C4)Cl)C; assay: as above
Procedure, shortened: as §1

[3] = compound: CC1=C2C(=CC=C1)N=C(N(C2=O)C3=CC=CC=C3C)CN4C=NC5=C(N=CN=C54)N; assay: as above
Procedure, shortened: as §1

[4] = compound: Cc1sc2c(c1C)C(c1ccc(Cl)cc1)=N[C@@H](CC(=O)OC(C)(C)C)c1nnc(C)n1-2; assay: as above
Procedure, shortened: as §1

[5] = compound: c1ccc([C@@H]2C[C@H]2NC2CCNCC2)cc1; assay: as above
Procedure, shortened: as §1

[6] = compound: C1=CC=C(C=C1)[C@H](COC2=CC3=C(C=C2)NC(=O)N3)NC(=O)C4=CC=CN(C4=O)CC5=CC(=C(C=C5)F)F; assay: log2 fold change, soluble protein after heating vs DMSO (PISA); higher = thermal stabilisation; K562 cells, 10 uM, 30 min; active = over 0.2 and 3.5 SD of the protein, either way, in both replicates (recomputed)
Procedure, shortened: (§2)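 K562 cells at 2×10^6 cells/mL were treated for 30 min with 10 μM compound, and aliquots were heated for 3 min over 48°C-58°C before pooling. Extraction used PBS with 0.5% NP-40 at 4°C, and soluble protein was the supernatant after 21,000xg for 90 min, measured by TMTpro 16plex LC-MS/MS with channel sums equalised. Thermal stability values, relative to control samples and from duplicates, are log2 fold changes.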

[7] = compound: CC1=C(SC2=C1C(=N[C@H](C3=NN=C(N32)C)CC(=O)N)C4=CC=C(C=C4)Cl)C; assay: as above
Procedure, shortened: as §2

[8] = compound: CC1=C2C(=CC=C1)N=C(N(C2=O)C3=CC=CC=C3C)CN4C=NC5=C(N=CN=C54)N; assay: as above
Procedure, shortened: as §2

[9] = compound: Cc1sc2c(c1C)C(c1ccc(Cl)cc1)=N[C@@H](CC(=O)OC(C)(C)C)c1nnc(C)n1-2; assay: as above
Procedure, shortened: as §2

[10] = compound: c1ccc([C@@H]2C[C@H]2NC2CCNCC2)cc1; assay: as above
Procedure, shortened: as §2

Measured: log2 fold change

ANKRD54 (UniProt Q6NXT1)
UniProt Q6NXT1, sequence (Q6NXT1 whole entry, looked up): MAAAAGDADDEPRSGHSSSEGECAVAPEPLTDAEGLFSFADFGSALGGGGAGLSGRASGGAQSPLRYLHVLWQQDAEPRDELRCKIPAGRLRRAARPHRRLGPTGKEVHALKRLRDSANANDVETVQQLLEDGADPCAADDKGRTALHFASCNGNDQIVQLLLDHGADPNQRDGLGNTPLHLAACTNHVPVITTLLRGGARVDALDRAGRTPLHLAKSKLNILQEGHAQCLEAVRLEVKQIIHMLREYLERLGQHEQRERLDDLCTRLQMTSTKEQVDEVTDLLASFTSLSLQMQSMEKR
inactive: [1] 0.011 | [2] -0.04 | [3] 0.038 | [4] -0.042 | [5] -0.024

ADK (UniProt P55263)
UniProt P55263, sequence (P55263 whole entry, looked up): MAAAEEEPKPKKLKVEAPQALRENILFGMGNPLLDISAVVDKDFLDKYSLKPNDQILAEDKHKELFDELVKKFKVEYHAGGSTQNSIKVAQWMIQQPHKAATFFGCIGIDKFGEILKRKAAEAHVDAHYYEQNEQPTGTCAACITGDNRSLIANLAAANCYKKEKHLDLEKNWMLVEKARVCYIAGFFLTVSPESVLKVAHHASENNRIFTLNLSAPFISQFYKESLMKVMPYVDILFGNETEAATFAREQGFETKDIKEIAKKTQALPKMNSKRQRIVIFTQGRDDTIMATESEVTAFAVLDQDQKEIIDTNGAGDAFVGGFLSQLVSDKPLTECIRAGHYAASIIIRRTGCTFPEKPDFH
inactive: [1] 0.059 | [2] -0.035 | [3] 0.051 | [4] -0.036 | [5] -0.133

ANKRD40 (UniProt Q6AI12)
UniProt Q6AI12, sequence (Q6AI12 whole entry, looked up): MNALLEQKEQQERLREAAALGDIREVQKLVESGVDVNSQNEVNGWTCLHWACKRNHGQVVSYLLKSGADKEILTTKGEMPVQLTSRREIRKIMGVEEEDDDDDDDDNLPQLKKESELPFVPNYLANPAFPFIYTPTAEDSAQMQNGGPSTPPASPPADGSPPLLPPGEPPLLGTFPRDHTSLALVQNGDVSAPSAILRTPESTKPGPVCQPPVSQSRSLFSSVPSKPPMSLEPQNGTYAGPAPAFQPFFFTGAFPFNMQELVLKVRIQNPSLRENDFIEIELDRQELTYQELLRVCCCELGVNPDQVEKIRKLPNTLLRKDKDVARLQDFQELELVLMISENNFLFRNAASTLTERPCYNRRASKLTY
inactive: [1] 0.133 | [2] 0.072 | [3] 0.536 | [4] -0.156 | [5] 0.053

ABL2 (UniProt P42684)
inactive: [1] -0.026 | [2] 0.016 | [3] 0 | [4] -0.14 | [5] -0.105

ARGLU1 (UniProt Q9NWB6)
UniProt Q9NWB6, sequence (Q9NWB6 whole entry, looked up): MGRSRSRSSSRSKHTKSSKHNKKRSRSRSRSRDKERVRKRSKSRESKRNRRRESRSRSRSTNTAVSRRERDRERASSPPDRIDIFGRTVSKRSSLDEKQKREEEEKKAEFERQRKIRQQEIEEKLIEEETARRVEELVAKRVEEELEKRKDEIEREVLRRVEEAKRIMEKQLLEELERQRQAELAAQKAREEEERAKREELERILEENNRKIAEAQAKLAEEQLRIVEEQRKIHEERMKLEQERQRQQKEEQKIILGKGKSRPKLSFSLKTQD
inactive: [1] 0.049 | [2] 0.009 | [3] 0.036 | [4] -0.026 | [5] 0.074

ADD1 isoform 4 (UniProt P35611)
inactive: [1] 0.22 | [2] 0.088 | [3] 0.12 | [4] -0.099 | [5] -0.571

ARAF (UniProt P10398)
inactive: [1] 0.012 | [2] -0.002 | [3] -0.078 | [4] 0 | [5] 0.002

ABHD12 isoform 2 (UniProt Q8N2K0)
inactive: [1] 0.008 | [2] 0.042 | [3] 0.003 | [4] 0.031 | [5] 0.042

ANKRD27 (UniProt Q96NW4)
inactive: [1] -0.025 | [2] 0.022 | [3] -0.011 | [4] 0.042 | [5] -0.002

ANKRD52 (UniProt Q8NB46)
inactive: [1] -0.004 | [2] -0.036 | [3] 0.056 | [4] 0.055 | [5] 0.004

AMMECR1 (UniProt Q9Y4X0)
inactive: [1] -0.014 | [2] 0.019 | [3] 0.064 | [4] -0.007 | [5] 0.036

AKR1C2 (UniProt P52895)
inactive: [1] -0.012 | [2] 0.047 | [3] 0.047 | [4] -0.184 | [5] -0.107

ADAR isoform 4 (UniProt P55265)
inactive: [1] -0.188 | [2] 0.116 | [3] 0.035 | [4] 0.005 | [5] 0.032

ANXA13 isoform 2 (UniProt P27216)
inactive: [1] 0.058 | [2] -0.041 | [3] -0.048 | [4] 0.17 | [5] 0.011

AP4B1 (UniProt Q9Y6B7)
UniProt Q9Y6B7, sequence (Q9Y6B7 whole entry, looked up): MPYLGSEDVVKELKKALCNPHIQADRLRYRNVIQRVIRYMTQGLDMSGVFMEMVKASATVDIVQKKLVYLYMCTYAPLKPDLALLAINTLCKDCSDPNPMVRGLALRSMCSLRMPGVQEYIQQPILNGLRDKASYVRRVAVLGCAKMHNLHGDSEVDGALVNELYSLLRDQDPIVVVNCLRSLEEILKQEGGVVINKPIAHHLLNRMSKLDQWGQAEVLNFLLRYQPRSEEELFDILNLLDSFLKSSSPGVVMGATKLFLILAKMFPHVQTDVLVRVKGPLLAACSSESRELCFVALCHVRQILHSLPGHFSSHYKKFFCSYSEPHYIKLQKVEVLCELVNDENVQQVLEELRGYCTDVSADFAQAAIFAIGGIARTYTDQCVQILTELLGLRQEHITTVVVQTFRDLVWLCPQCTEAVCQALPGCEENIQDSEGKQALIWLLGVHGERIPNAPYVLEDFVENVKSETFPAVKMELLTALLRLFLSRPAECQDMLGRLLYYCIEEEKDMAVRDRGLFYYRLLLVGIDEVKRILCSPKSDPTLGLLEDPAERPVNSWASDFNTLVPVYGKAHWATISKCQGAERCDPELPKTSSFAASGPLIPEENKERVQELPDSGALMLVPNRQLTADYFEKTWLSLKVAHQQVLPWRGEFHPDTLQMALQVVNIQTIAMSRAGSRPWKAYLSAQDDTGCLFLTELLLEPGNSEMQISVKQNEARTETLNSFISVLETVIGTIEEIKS
inactive: [1] 0.02 | [2] 0.063 | [3] -0.025 | [4] 0.093 | [5] 0.03

ANLN (UniProt Q9NQW6)
inactive: [1] 0.04 | [2] -0.014 | [3] 0.053 | [4] 0.015 | [5] 0.005

ALDH1B1 (UniProt P30837)
inactive: [1] 0.143 | [2] -0.021 | [3] 0.006 | [4] 0.049 | [5] 0.019

AGL (UniProt P35573)
UniProt P35573, sequence (P35573 whole entry, looked up): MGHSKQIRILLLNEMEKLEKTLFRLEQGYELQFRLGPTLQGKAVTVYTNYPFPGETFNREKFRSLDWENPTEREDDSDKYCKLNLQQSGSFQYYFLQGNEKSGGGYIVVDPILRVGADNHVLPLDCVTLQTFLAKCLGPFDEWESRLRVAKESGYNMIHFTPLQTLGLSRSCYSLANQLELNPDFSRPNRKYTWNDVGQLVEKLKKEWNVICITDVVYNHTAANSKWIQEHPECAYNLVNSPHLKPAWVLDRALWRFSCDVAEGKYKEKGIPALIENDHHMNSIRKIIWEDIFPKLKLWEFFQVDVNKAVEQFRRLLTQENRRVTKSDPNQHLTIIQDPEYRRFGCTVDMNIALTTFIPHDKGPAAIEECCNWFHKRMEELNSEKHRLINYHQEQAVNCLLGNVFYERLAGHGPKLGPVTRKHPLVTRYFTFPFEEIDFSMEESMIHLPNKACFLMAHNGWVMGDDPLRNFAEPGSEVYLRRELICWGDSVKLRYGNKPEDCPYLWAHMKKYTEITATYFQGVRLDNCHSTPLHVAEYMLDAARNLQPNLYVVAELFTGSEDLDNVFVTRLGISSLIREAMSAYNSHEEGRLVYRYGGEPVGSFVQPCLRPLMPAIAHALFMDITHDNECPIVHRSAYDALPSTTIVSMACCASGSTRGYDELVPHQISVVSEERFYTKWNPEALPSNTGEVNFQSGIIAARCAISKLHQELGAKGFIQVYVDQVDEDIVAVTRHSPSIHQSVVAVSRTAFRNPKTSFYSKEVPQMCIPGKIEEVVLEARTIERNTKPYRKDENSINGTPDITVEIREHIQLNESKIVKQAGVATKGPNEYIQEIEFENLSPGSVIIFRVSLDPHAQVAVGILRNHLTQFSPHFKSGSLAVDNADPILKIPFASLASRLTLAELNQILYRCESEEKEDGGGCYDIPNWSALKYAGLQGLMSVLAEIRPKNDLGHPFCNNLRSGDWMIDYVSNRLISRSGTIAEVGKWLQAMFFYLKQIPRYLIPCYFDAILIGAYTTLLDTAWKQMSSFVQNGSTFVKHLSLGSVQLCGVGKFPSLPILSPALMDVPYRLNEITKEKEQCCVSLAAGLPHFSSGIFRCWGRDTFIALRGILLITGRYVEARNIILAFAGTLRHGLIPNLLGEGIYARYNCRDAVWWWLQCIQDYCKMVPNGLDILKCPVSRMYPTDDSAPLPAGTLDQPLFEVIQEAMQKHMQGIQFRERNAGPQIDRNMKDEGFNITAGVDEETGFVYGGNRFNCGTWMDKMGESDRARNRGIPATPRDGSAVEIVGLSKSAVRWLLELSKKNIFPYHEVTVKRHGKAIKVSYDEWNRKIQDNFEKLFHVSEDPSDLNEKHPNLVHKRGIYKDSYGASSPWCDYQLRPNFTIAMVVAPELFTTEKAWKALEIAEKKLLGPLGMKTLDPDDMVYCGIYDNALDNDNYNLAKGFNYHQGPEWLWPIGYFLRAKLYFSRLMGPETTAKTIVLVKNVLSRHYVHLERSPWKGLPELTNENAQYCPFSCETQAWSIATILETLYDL
inactive: [1] 0.022 | [2] 0.028 | [3] 0.036 | [4] 0.035 | [5] 0.086

APOB (UniProt P04114)
inactive: [1] -0.009 | [2] 0.039 | [3] 0.023 | [4] -0.168 | [5] -0.109

APOBEC3C (UniProt Q9NRW3)
inactive: [1] -0.003 | [2] 0.032 | [3] 0.013 | [4] 0.014 | [5] -0.062

ADD1 isoform 3 (UniProt P35611)
inactive: [1] 0.03 | [2] 0.016 | [3] -0.01 | [4] -0.021 | [5] 0.015

ARL13B (UniProt Q3SXY8)
inactive: [1] 0.087 | [2] 0.03 | [3] 0.012 | [4] 0.019 | [5] 0.145

ACADS (UniProt P16219)
inactive: [1] -0.015 | [2] 0.069 | [3] 0.054 | [4] 0.013 | [5] 0.003

ASCC2 (UniProt Q9H1I8)
UniProt Q9H1I8, sequence (Q9H1I8 whole entry, looked up): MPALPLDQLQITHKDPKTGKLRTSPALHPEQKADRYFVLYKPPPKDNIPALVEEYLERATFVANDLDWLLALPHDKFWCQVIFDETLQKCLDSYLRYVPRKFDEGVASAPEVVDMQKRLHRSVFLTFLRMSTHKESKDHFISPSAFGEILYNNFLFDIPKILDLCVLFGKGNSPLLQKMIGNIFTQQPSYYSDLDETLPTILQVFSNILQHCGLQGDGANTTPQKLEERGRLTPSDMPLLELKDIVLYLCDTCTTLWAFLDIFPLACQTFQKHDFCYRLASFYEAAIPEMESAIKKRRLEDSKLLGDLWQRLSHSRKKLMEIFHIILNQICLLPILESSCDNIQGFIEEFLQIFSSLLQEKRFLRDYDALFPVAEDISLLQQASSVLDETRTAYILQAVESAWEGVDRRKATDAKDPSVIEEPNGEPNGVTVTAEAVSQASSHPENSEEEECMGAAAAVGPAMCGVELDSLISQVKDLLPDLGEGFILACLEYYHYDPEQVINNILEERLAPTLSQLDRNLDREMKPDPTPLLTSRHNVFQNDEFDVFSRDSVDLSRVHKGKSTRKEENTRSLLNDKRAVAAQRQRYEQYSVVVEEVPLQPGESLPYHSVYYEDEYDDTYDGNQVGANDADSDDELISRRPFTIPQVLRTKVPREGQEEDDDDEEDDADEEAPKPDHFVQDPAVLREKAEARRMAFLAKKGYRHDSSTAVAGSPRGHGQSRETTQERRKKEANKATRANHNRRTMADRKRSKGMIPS
inactive: [1] 0.181 | [2] 0.063 | [3] -0.027 | [4] -0.019 | [5] 0.076

ALDH1L2 (UniProt Q3SY69)
inactive: [1] 0.015 | [2] 0.041 | [3] 0.052 | [4] -0.009 | [5] -0.023

AP1G2 (UniProt O75843)
inactive: [1] 0.082 | [2] -0.09 | [3] 0.016 | [4] 0.028 | [5] -0.099

ARHGAP6 (UniProt O43182)
inactive: [1] -0.026 | [2] -0.023 | [3] -0.012 | [4] 0.018 | [5] 0.02

AIFM2 (UniProt Q9BRQ8)
active: [1] 0.668
inactive: [2] 0.008 | [3] 0.039 | [4] -0.007 | [5] -0.1

ANXA2 (UniProt H0YL33)
inactive: [1] 0.079 | [2] -0.079 | [4] -0.135 | [5] 0.466

ARFGAP1 (UniProt Q8N6T3)
inactive: [1] 0.037 | [2] -0.091 | [3] 0.149 | [4] -0.081 | [5] -0.127

ALKBH7 (UniProt Q9BT30)
inactive: [4] -0.012 | [5] -0.014

YES1 (UniProt P07947)
inactive: [6] 0.025 | [7] -0.056 | [8] 0.126 | [9] -0.005 | [10] -0.038

ZDHHC5 (UniProt Q9C0B5)
UniProt Q9C0B5, sequence (Q9C0B5 whole entry, looked up): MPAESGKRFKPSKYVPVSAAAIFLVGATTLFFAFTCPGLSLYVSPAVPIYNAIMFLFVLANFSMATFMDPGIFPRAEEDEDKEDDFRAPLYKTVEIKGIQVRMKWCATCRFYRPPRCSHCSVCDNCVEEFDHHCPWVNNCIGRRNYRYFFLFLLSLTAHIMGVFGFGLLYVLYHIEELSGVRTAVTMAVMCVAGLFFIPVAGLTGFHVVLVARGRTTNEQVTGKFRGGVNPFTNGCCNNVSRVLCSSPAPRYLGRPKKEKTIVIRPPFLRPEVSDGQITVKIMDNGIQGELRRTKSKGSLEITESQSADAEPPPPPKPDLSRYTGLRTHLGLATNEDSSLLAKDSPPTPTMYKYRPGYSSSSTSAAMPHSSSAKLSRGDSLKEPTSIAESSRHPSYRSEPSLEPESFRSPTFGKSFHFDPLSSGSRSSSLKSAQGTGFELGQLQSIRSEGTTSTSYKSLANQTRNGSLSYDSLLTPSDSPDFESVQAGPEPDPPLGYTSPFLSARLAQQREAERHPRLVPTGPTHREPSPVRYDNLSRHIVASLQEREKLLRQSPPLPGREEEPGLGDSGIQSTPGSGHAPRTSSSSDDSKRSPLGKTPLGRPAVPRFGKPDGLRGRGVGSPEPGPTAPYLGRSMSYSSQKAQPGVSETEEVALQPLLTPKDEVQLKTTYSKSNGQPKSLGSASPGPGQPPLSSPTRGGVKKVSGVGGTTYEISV
inactive: [6] 0.015 | [7] 0.007 | [8] 0.04 | [9] -0.013 | [10] 0.077
